Source: the supplement of paper PMC10849652
Targets with a hit are over-represented here; the source holds about 7,900 in all. About 0.6% of all pairs of compound and target were hits.

Columns and labels:
Assay in all cases: log2 fold change, soluble protein after heating vs DMSO (PISA); higher = thermal stabilisation; K562 cells, 10 uM, 30 min; active = over 0.2 and 3.5 SD of the protein, either way, in both replicates (recomputed)
IRAK-1-4 Inhibitor I = compound: C1COCCN1CCN2C3=CC=CC=C3N=C2NC(=O)C4=CC(=CC=C4)[N+](=O)[O-] [IRAK-1-4 Inhibitor I]
In short: (§1)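 For each measurement, 10 μM compound was applied for 30 min to K562 cells at 2×10^6 cells/mL. Aliquots were heated for 3 min across 48°C-58°C, pooled, and extracted in PBS with 0.5% NP-40 at 4°C; the supernatant after 21,000xg for 90 min was soluble protein. This was quantified by TMTpro 16plex LC-MS/MS with channel sums equalised, and thermal stability was reported relative to control samples from duplicates, on a log2 fold-change scale.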

ibrutinib = compound: C=CC(=O)N1CCC[C@@H](n2nc(-c3ccc(Oc4ccccc4)cc3)c3c(N)ncnc32)C1 [ibrutinib]
In short: as §1

[1] = compound: CC(=O)c1cnc2ccc(-c3cc(Cl)c(O)c(Cl)c3)nc2c1N[C@H]1CC[C@H](CN(C)C)CC1
In short: as §1

ralimetinib = compound: CC(C)(C)Cn1c(N)nc2ccc(-c3[nH]c(C(C)(C)C)nc3-c3ccc(F)cc3)nc21 [ralimetinib]
In short: as §1

[2] = compound: CC(C)(O)CC(=O)NCCn1ccc2ncnc(Nc3ccc(Oc4cccc(C(F)(F)F)c4)c(Cl)c3)c21
In short: as §1

[3] = compound: CC(C)C1=C2N=C(C=C(N2N=C1)NCC3=CC=CC=C3)NCCCCCCN
In short: as §1

[4] = compound: CC(C)C[C@@H](C=O)NC(=O)[C@H](CC(C)C)NC(=O)[C@H](CC(C)C)NC(=O)OCc1ccccc1
In short: as §1

pinometostat = compound: CC(C)N(C[C@H]1O[C@@H](n2cnc3c(N)ncnc32)[C@H](O)[C@@H]1O)[C@H]1C[C@@H](CCc2nc3cc(C(C)(C)C)ccc3[nH]2)C1 [pinometostat]
In short: as §1

[5] = compound: CC1=C(C(CC(=O)N1)C2=CC=C(C=C2)C(F)(F)F)C(=O)NC3=C(C=C4C(=C3)C=NN4)F
In short: as §1

[6] = compound: CC1=C(C2=C(C=C1)C(=O)C3=CC=CC=C3N2CCCN)C
In short: as §1

Measured: log2 fold change

ACACB (UniProt O00763)
active: [3] -0.515
inactive: IRAK-1-4 Inhibitor I -0.23 | ibrutinib 0.02 | [1] 0.108 | ralimetinib 0.216 | [2] 0 | [4] 0.066 | pinometostat 0.315 | [5] 0.11 | [6] 0.027

ALG14 (UniProt Q96F25)
inactive: IRAK-1-4 Inhibitor I 0.007 | ibrutinib 0.104 | [1] -0.157 | ralimetinib -0.12 | [2] -0.115 | [3] -0.098 | [4] 0.093 | pinometostat 0.038 | [5] 0.002 | [6] 0.195

ALDH6A1 (UniProt Q02252)
inactive: IRAK-1-4 Inhibitor I 0.004 | ibrutinib -0.023 | [1] -0.041 | ralimetinib 0.019 | [2] -0.155 | [3] -0.068 | [4] -0.002 | pinometostat -0.01 | [5] -0.004 | [6] 0.018

ASNS (UniProt P08243)
inactive: IRAK-1-4 Inhibitor I 0.046 | ibrutinib 0.015 | [1] 0.006 | ralimetinib -0.033 | [2] -0.029 | [3] 0.017 | [4] -0.003 | pinometostat -0.034 | [5] -0.007 | [6] -0.007

AFDN isoform 1 (UniProt P55196)
inactive: IRAK-1-4 Inhibitor I -0.046 | ibrutinib -0.015 | [1] -0.102 | ralimetinib -0.12 | [2] -0.048 | [3] -0.001 | [4] 0.002 | pinometostat -0.072

ABHD17A isoform 2 (UniProt Q96GS6)
inactive: IRAK-1-4 Inhibitor I 0.076 | ibrutinib 0.001 | [1] -0.042 | ralimetinib -0.034 | [2] -0.078 | [3] -0.126 | [4] 0.062 | pinometostat 0.079 | [5] -0.042 | [6] 0.077

AP2A2 isoform 2 (UniProt O94973)
inactive: IRAK-1-4 Inhibitor I -0.003 | ibrutinib -0.015 | [1] 0.008 | ralimetinib 0.006 | [2] 0.033 | [3] 0.019 | [4] 0.032 | pinometostat 0.025 | [5] -0.02 | [6] 0.107

ANKRD29 (UniProt Q8N6D5)
inactive: IRAK-1-4 Inhibitor I -0.001 | ibrutinib -0.18 | [1] 0.026 | ralimetinib -0.057 | [2] -0.15 | [3] 0.007 | [4] -0.153 | pinometostat -0.012 | [5] 0.009 | [6] 0.024

ADPRHL2 (UniProt Q9NX46)
inactive: IRAK-1-4 Inhibitor I 0 | ibrutinib -0.021 | [1] -0.025 | ralimetinib -0.021 | [2] -0.088 | [3] 0.08 | [4] -0.038 | pinometostat -0.015 | [5] -0.126 | [6] -0.002

APLP2 (UniProt Q06481)
inactive: IRAK-1-4 Inhibitor I -0.073 | ibrutinib -0.005 | [1] -0.004 | ralimetinib 0.086 | [2] 0.133 | [3] 0.167 | [4] 0.062 | pinometostat 0 | [5] -0.017 | [6] -0.225

B4GALT1 (UniProt P15291)
Sequence of UniProt P15291 (P15291 whole entry, looked up): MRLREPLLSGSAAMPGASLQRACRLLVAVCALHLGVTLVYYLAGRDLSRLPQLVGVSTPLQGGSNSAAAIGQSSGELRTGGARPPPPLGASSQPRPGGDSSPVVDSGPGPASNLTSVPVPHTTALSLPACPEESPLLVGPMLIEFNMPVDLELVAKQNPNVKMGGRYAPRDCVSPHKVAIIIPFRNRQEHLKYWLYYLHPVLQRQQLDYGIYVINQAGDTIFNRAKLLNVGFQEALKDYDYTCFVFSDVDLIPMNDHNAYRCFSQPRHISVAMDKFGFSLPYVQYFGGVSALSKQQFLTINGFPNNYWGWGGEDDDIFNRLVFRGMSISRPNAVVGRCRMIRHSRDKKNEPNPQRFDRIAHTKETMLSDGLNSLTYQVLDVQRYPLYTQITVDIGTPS
active: [3] -0.294
inactive: IRAK-1-4 Inhibitor I 0.034 | ibrutinib -0.057 | [1] -0.019 | ralimetinib 0.094 | [2] 0.094 | [4] 0.017 | pinometostat -0.051 | [5] 0.006 | [6] -0.03

AIP (UniProt O00170)
inactive: IRAK-1-4 Inhibitor I 0 | ibrutinib -0.047 | [1] 0.007 | ralimetinib 0.006 | [2] -0.094 | [3] -0.074 | [4] -0.018 | pinometostat -0.027 | [5] -0.035 | [6] -0.026

APPL1 (UniProt Q9UKG1)
inactive: IRAK-1-4 Inhibitor I 0.016 | ibrutinib -0.067 | [1] -0.074 | ralimetinib -0.024 | [2] 0.037 | [3] 0.006 | [4] 0.069 | pinometostat 0.059 | [5] -0.15 | [6] -0.011

ACBD6 (UniProt Q9BR61)
active: [1] 0.477
inactive: IRAK-1-4 Inhibitor I -0.072 | ibrutinib 0.009 | ralimetinib -0.169 | [2] -0.068 | [3] 0.173 | [4] 0.159 | pinometostat 0.008 | [5] 0.023 | [6] 0.074

BCL9L (UniProt Q86UU0)
Sequence of UniProt Q86UU0 (Q86UU0 whole entry, looked up): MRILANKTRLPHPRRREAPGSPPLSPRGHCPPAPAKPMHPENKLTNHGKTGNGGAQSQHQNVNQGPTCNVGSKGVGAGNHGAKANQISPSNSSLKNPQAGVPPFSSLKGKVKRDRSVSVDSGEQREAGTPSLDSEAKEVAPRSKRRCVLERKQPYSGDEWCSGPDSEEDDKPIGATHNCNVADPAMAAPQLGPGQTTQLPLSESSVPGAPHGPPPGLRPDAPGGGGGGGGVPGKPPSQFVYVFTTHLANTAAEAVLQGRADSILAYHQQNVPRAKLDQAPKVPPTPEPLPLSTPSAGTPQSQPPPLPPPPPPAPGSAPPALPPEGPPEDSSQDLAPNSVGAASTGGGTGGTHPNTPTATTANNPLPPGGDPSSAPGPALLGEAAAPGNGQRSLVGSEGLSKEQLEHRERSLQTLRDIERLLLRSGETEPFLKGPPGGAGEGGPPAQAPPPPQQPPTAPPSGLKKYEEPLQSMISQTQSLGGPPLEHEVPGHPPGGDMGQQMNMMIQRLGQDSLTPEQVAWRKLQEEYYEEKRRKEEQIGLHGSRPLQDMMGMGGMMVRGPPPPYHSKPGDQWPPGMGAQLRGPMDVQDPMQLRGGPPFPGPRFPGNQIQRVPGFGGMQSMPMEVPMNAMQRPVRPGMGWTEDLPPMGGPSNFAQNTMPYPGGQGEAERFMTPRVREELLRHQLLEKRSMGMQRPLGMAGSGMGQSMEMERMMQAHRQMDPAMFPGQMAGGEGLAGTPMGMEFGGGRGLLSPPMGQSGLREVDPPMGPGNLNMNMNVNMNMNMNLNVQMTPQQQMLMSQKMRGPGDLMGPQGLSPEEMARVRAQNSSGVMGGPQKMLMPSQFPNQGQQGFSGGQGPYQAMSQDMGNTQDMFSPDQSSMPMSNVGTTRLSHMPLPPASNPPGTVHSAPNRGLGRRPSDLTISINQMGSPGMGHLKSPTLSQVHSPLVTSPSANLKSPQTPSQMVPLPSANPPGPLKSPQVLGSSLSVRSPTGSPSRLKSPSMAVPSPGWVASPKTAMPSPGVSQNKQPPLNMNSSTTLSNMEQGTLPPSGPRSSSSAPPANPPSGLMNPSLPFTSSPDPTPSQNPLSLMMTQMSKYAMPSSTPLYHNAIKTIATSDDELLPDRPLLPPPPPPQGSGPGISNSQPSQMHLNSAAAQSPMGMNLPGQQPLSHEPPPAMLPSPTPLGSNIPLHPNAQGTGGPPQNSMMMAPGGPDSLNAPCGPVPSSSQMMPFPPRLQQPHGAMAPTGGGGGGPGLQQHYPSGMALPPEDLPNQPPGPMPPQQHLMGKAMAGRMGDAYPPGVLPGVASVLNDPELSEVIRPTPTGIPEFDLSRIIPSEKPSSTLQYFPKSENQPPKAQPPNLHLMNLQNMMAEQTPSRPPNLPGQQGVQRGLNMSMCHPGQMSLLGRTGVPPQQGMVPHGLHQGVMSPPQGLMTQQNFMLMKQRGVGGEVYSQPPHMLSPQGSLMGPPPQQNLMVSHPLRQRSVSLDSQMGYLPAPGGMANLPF
inactive: IRAK-1-4 Inhibitor I -0.045 | ibrutinib 0 | [1] 0.04 | ralimetinib -0.024 | [2] -0.009 | [3] 0.015 | [4] 0.092 | pinometostat 0.013 | [5] 0.006 | [6] 0.101

ATP6V0A2 (UniProt Q9Y487)
active: [3] -0.297
inactive: IRAK-1-4 Inhibitor I -0.006 | ibrutinib -0.026 | [1] -0.017 | ralimetinib 0.057 | [2] -0.01 | [4] 0.049 | pinometostat 0.054 | [5] 0.008 | [6] 0.003

ARF4 (UniProt P18085)
Sequence of UniProt P18085 (P18085 whole entry, looked up): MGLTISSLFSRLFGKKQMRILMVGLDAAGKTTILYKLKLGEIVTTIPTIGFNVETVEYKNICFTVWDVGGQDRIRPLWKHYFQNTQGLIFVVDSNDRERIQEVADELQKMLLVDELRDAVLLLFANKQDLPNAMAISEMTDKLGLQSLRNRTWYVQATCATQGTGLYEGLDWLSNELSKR
inactive: IRAK-1-4 Inhibitor I 0.072 | ibrutinib 0.003 | [1] -0.027 | ralimetinib -0.019 | [2] -0.103 | [3] 0.117 | [4] -0.032 | pinometostat -0.042 | [5] -0.071 | [6] 0.128

BTAF1 (UniProt O14981)
inactive: IRAK-1-4 Inhibitor I 0.021 | ibrutinib 0.029 | [1] 0.022 | ralimetinib -0.043 | [2] -0.168 | [3] -0.131 | [4] 0.01 | pinometostat -0.011 | [5] 0.003 | [6] -0.087

AGPS (UniProt O00116)
Sequence of UniProt O00116 (O00116 whole entry, looked up): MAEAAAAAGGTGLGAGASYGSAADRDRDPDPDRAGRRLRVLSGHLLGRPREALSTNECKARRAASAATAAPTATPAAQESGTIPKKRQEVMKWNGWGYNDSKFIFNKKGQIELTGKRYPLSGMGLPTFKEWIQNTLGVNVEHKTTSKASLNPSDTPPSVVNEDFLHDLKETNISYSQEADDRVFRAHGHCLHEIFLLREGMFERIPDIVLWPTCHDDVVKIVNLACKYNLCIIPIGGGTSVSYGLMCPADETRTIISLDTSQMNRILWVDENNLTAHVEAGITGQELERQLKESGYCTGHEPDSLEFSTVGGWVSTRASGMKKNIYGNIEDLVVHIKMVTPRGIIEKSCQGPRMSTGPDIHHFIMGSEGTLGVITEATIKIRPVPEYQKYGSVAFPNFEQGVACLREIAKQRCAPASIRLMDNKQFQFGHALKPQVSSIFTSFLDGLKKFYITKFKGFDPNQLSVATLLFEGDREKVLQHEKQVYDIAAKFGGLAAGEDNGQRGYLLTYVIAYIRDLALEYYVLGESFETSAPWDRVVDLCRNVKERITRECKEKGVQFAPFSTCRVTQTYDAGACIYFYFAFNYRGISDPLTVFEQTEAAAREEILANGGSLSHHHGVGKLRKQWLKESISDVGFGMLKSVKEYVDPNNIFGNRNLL
inactive: IRAK-1-4 Inhibitor I 0.025 | ibrutinib -0.005 | [1] -0.028 | ralimetinib 0.007 | [2] -0.008 | [3] -0.123 | [4] -0.025 | pinometostat -0.041 | [5] -0.025 | [6] 0.031

AIFM2 (UniProt Q9BRQ8)
inactive: IRAK-1-4 Inhibitor I 0.011 | ibrutinib -0.008 | [1] 0 | ralimetinib -0.005 | [2] 0.189 | [3] 0.161 | [4] -0.061 | pinometostat 0.044 | [5] -0.062 | [6] 0.021

ALKBH5 (UniProt Q6P6C2)
inactive: IRAK-1-4 Inhibitor I 0.015 | ibrutinib 0.05 | [1] 0.053 | ralimetinib 0.049 | [2] 0.025 | [3] 0.198 | [4] -0.016 | pinometostat -0.013 | [5] 0.029 | [6] 0.086

ALG3 (UniProt Q92685)
Sequence of UniProt Q92685 (Q92685 whole entry, looked up): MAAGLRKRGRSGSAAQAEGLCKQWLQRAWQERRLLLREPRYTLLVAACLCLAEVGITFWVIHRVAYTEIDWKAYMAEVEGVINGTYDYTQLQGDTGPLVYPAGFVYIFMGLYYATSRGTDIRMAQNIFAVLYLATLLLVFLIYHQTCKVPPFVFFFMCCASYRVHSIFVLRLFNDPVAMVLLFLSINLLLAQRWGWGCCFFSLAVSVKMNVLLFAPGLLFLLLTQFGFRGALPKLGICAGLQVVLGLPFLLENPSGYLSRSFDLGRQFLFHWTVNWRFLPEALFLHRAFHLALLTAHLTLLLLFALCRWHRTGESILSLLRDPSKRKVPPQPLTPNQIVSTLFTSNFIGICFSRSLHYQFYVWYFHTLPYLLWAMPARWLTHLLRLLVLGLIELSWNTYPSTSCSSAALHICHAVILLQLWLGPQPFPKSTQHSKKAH
inactive: IRAK-1-4 Inhibitor I -0.081 | ibrutinib -0.022 | [1] -0.08 | ralimetinib -0.08 | [2] -0.034 | [3] -0.267 | [4] -0.038 | pinometostat -0.075 | [5] -0.037 | [6] -0.045

AAR2 (UniProt Q9Y312)
inactive: IRAK-1-4 Inhibitor I 0.039 | ibrutinib 0.02 | [1] 0.021 | ralimetinib -0.002 | [2] -0.062 | [3] -0.012 | [4] 0.104 | pinometostat 0.024 | [5] -0.074 | [6] -0.035

ACAP2 (UniProt Q15057)
Sequence of UniProt Q15057 (Q15057 whole entry, looked up): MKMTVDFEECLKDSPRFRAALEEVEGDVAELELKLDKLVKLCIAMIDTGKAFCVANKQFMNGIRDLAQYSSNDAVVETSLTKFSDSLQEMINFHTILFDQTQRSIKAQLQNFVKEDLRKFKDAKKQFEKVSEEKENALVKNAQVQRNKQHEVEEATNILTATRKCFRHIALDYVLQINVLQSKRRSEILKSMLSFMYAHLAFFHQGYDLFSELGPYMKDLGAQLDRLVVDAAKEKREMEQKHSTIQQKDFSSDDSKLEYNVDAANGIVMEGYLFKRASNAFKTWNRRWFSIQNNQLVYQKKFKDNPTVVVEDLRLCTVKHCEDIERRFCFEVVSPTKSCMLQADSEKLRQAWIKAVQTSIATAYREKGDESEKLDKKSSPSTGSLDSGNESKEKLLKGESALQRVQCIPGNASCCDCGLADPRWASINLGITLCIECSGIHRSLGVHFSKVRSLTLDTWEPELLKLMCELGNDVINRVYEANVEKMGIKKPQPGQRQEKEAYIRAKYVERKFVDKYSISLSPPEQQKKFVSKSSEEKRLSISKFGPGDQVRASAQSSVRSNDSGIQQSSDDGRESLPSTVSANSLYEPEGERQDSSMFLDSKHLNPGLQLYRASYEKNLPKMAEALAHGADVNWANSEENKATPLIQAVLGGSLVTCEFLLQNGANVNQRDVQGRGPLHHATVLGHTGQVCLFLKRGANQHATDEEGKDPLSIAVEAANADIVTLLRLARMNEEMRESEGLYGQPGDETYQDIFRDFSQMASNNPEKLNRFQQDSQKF
inactive: IRAK-1-4 Inhibitor I -0.033 | ibrutinib -0.012 | [1] -0.038 | ralimetinib 0 | [2] -0.031 | [3] -0.065 | [4] 0.061 | pinometostat 0.029 | [5] -0.036 | [6] 0.004

ACADVL isoform 3 (UniProt P49748)
inactive: IRAK-1-4 Inhibitor I 0.038 | ibrutinib -0.002 | [1] 0.005 | ralimetinib -0.015 | [2] -0.016 | [3] -0.013 | [4] -0.025 | pinometostat -0.067 | [5] -0.032 | [6] 0.002

ATR (UniProt Q13535)
inactive: IRAK-1-4 Inhibitor I 0.093 | ibrutinib 0.031 | [1] 0.021 | ralimetinib -0.03 | [2] -0.077 | [3] 0.046 | [4] 0.037 | pinometostat 0.101 | [5] 0.002 | [6] 0.109

ABHD16A (UniProt O95870)
active: [2] 0.361 | [3] 0.656
inactive: IRAK-1-4 Inhibitor I -0.039 | ibrutinib 0.043 | [1] -0.026 | ralimetinib 0.047 | [4] 0.064 | pinometostat -0.009 | [5] -0.064 | [6] 0.012

BOP1 (UniProt Q14137)
Sequence of UniProt Q14137 (Q14137 whole entry, looked up): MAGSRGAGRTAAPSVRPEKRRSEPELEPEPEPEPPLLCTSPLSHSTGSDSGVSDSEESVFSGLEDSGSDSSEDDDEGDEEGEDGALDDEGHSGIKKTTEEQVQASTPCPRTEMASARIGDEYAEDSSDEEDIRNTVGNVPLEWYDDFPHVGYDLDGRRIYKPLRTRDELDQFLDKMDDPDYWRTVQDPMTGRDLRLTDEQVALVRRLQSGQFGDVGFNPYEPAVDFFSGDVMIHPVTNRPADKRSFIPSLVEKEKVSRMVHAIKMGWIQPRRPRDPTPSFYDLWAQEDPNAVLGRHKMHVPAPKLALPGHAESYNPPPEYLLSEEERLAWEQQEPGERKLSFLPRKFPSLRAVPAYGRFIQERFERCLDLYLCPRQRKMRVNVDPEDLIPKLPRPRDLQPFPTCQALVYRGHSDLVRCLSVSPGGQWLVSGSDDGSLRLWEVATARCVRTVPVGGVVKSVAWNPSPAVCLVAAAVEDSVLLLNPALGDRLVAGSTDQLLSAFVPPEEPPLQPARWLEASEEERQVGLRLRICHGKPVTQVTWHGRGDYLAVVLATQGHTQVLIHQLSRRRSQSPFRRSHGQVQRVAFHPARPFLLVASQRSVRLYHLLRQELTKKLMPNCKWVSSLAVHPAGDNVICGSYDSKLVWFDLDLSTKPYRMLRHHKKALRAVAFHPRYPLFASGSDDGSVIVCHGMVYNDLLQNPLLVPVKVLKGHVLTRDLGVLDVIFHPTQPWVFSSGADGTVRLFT
inactive: IRAK-1-4 Inhibitor I -0.039 | ibrutinib 0.01 | [1] -0.083 | ralimetinib 0.041 | [2] 0.119 | [3] -0.068 | [4] 0.031 | pinometostat 0.021 | [5] 0.01 | [6] -0.078

AKR1C2 (UniProt P52895)
Sequence of UniProt P52895 (P52895 whole entry, looked up): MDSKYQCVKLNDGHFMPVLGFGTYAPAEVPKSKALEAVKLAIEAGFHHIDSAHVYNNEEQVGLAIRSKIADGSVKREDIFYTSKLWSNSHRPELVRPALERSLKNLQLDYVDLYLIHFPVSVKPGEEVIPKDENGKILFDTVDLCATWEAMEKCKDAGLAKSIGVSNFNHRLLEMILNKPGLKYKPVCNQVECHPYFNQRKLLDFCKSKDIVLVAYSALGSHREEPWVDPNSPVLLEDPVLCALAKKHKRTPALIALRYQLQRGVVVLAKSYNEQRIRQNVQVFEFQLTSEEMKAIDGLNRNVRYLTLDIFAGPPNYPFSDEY
inactive: IRAK-1-4 Inhibitor I -0.218 | ibrutinib 0.006 | [1] -0.043 | ralimetinib -0.015 | [2] 0.099 | [3] -0.16 | [4] -0.043 | pinometostat 0.049 | [5] 0.008 | [6] -0.063

AKAP8 (UniProt O43823)
inactive: IRAK-1-4 Inhibitor I 0.058 | ibrutinib 0.002 | [1] -0.205 | ralimetinib -0.018 | [2] -0.097 | [3] 0.019 | [4] 0.054 | pinometostat 0.003 | [5] 0.056 | [6] -0.113
